According to PubChem BioAssay AID813 (Sanford-Burnham Center for Chemical Genomics, 2007):
Screen size: about 64,000 compounds; fewer than 10 were called active.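 How the source made its calls: active means activation factor of at least 2 at 20 µM, relative to controls; inactive means the rest.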 The list is a sample of the results.

Target: Alkaline phosphatase, tissue-nonspecific isozyme (Homo sapiens) (UniProt P05186)
Experiment: stimulation of alkaline phosphatase TNAP activity – biochemical, luminescent, intermediate phosphate acceptor level, primary screen (AID 813)
Details: purified TNAP, CDP-star luminescence, 100 mM DEA, 30 min; at 20 µM; hits give high values; scale: 0 levamisole-inhibited, 1 vehicle-only enzyme

Chain of Alkaline phosphatase, tissue-nonspecific isozyme (Homo sapiens) (P05186 whole entry, looked up): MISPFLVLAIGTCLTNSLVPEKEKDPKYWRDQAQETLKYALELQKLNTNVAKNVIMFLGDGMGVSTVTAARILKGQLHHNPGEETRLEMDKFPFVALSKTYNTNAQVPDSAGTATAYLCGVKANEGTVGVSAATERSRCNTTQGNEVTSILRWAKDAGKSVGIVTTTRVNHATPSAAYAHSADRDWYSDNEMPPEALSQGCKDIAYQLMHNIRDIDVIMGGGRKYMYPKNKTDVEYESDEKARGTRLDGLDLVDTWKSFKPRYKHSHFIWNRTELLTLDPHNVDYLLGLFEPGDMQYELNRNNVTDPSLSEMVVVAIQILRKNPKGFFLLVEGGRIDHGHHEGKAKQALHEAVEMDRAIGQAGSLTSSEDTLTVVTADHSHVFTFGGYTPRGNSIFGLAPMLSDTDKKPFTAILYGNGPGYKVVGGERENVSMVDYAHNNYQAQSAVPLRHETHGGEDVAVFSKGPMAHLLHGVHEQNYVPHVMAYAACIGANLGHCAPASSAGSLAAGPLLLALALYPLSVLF

Activation factor, inactive:
Nc1nnc(C2CCCC2)s1 0.9
COc1ccc(N2C(=O)C3CCCN3C2c2cc(OC)c(OC)cc2OC)cc1 (stereo not drawn) 0.9
Cc1cc(Nc2cccc(C)c2C)n2ncnc2n1 1
Cc1cc(N2C(=O)C(=O)/C(=C(/O)c3ccccc3)C2c2cccc(Br)c2)no1 (stereo not drawn) 1
CCOC(=O)n1c(SCC(=O)N(CC)CC)nc2ccccc21 0.9
O=C1C(C=NCC2CCCO2)=C(O)c2ccccc21 (stereo not drawn) 1
Cc1cc(N2C(=O)C(=O)/C(=C(/O)c3ccc(Cl)cc3)C2c2cccc(Br)c2)no1 (stereo not drawn) 0.8
COCCN1C(=O)c2oc3c(C)cc(C)cc3c(=O)c2C1c1cccc(O)c1 (stereo not drawn) 0.8
CSc1nc(O)c(Cc2ccccc2)c(=O)[nH]1 1
O=C(CC1(O)C(=O)N(CN2CCOCC2)c2ccccc21)c1ccccc1 (stereo not drawn) 0.9
Cc1cc(=O)n2c3c(cccc13)CCC2 0.9
COC(=O)c1ccccc1NC(=O)C1CCN(S(=O)(=O)c2cc(OC)ccc2OC)CC1 0.9
COc1ccc2nc(NC3=NCN(CC4CCCO4)CN3)nc(C)c2c1 (stereo not drawn) 0.9
O=C(c1cccs1)N1CCN(Cc2ccc3c(c2)OCO3)CC1 1
Cc1ncn(C23CC4CC(CC(O)(C4)C2)C3)n1 1
CC(CN1CCCCC1)OC(=O)c1ccccc1Cl (stereo not drawn) 1
COc1cc(OC)c(C(=O)NC2CC(C)(C)NC(C)(C)C2)cc1OC 1
CCOc1ccc(CCNC(=O)C(CC)n2nc(C)n3c(cc4sccc43)c2=O)cc1OCC (stereo not drawn) 1
CC(C)(C)n1nnc(CCc2nnn(C(C)(C)C)n2)n1 0.9
CC1(C)Cc2c(sc3nc4n(c(=N)c23)CCCCC4)CO1 0.4
O=C(O)c1cc(S(=O)(=O)N2CCCCCC2)c(Cl)cc1Cl 1
CCn1cc(C(=O)N2CCN(Cc3ccc4c(c3)OCO4)CC2)c2cc(OC)c(OC)cc2c1=O 0.9
CC(C)c1cc(C(=O)O)on1 1
CSCC[C@H](NC(=O)NCc1cccs1)C(=O)O 0.9
O=C(CN1CCN(C(=O)c2cccc(F)c2)CC1)Nc1ccccc1F 1.1
O=S(=O)(O)c1nc2ccccc2n1Cc1ccc(Cl)cc1Cl 0.9
CCOc1cc(C)c(Cl)cc1S(=O)(=O)n1nnc2ccccc21 0.9
O=C1c2ccccc2C(O)N1Cc1ccccc1 (stereo not drawn) 1
CC(Nc1nc(N2CCCC2)nc2ccccc12)c1ccccc1 (stereo not drawn) 1
CCN(CC)S(=O)(=O)c1cccc(C(=O)NCC(=O)OCC(=O)NCc2ccccc2)c1 0.9
O=C(COc1ccccc1Cl)Nn1cnnc1 0.9
CCOC(=O)N1CCN(C(=O)c2ccc3nc4cc(Cl)ccc4c(=O)n3c2)CC1 0.9
COc1ccccc1-n1c(CNC(=O)c2ccccc2)nnc1SCC(=O)Nc1nnc(C)s1 1
Cc1ccc(S(=O)(=O)c2c(N)n(C)c3nc4ccccc4nc23)cc1 0.9
CC1Cc2nc(SCC(=O)Nc3ccccc3F)n(C)c(=O)c2S1 (stereo not drawn) 1
CC(=NCc1ccco1)C1=C(O)c2ccccc2C1=O 0.9
COc1ccc(CCn2nnnc2C(c2ccccc2)N2CCN(C)CC2)cc1OC (stereo not drawn) 1
CCN1CCCC1CNC(=O)Cn1cnc2ccc(S(=O)(=O)N3CCC(C)CC3)cc2c1=O (stereo not drawn) 0.9
COc1ccc(S(=O)(=O)N2CCN(c3ncnc4c(-c5ccccc5)nsc34)CC2)cc1 0.9
O=C(COc1ccc2c3c(c(=O)oc2c1)CCC3)NC1CCCCC1 1
CCC(C)(C)n1nnnc1C(c1ccccc1OC)N1CCSCC1 (stereo not drawn) 0.9
N#CC1=C(N)OC2=C(C(=O)CCC2)C1C1CC=CCC1 (stereo not drawn) 0.9
CC(C)(CNCC(O)c1ccccc1)N1CCOCC1 (stereo not drawn) 0.9
Cc1cccc(NC(=O)c2ccc3ccccc3n2)n1 0.9
Cc1ccnc(N2CCCC(C(=O)Nc3cc(F)ccc3C)C2)n1 (stereo not drawn) 0.9
C=CCn1c(C2CC(=O)N(c3ccc(C)cc3)C2)nc2ccccc21 (stereo not drawn) 0.9
CC(=O)OC(C(=O)NCCc1ccccc1)c1cccnc1 (stereo not drawn) 1
CCOC(=O)CSc1nc2c(c(=O)n(Cc3ccccc3Cl)c(=O)n2C)n1C 0.9
COc1ccccc1N1CCN(Cc2ccc(OC)c3ccccc23)CC1 0.9
COc1ccc(C(=O)N(CCN2CCOCC2)CC(=O)NC2CCCC2)cc1OC 0.9
Cc1oc(CC(C)C)c(CN2CCCC2)c1C(=O)O 0.9
CSCCC1NC2(C(=O)Nc3ccc(Cl)cc32)[C@@H]2C(=O)N(C3CCCC3)C(=O)[C@H]12 (stereo partly drawn) 0.9
CCCCOc1ccc(C(=O)NCc2ccco2)cc1 0.9
COc1ccc(C(=O)CSc2nccc(=O)[nH]2)cc1 1
Cc1ccc(S(=O)(=O)NCC(=O)N(CC(=O)NC2CCCCC2)Cc2ccco2)cc1 0.9
CCOC(=O)c1cccc(NC(=O)CCn2nnc3ccccc32)c1 0.9
CCOc1cc(S(=O)(=O)NC2CC(C)(C)NC(C)(C)C2)ccc1F 0.9
O=C(OCCO)c1cc(Cl)c(C(=O)OCCO)cc1Cl 0.9
CC1(C)CC(=O)C=C(NC2CC(C)(C)NC(C)(C)C2)C1 0.9
Cc1ccc(C(=O)Nc2ccccc2C(=O)NC2CCCCC2)cc1S(=O)(=O)N1CCOCC1 0.9
CCOc1ccc(C(=O)NC2CCN(S(=O)(=O)CC)CC2)cc1 0.9
CC1CN(C(=O)c2ccc3c(c2)OCO3)OC(c2ccccc2)O1 (stereo not drawn) 1
CC(=O)Nc1cccc2c1[n+]([O-])c(C)c(C)[n+]2[O-] 1
COc1ccc(C)cc1-n1nnnc1SCC(=O)c1cc(C)n(Cc2ccco2)c1C 0.8
CCn1cc(C(=O)N2CCN(C3CCCCC3)CC2)c2cc(OC)c(OC)cc2c1=O 0.9
CCOC(=O)c1cc2occc2n1CC(=O)NC1CCC(C)CC1 (stereo not drawn) 0.9
Cc1ccc(C)n1-c1ccncc1 0.9
O=c1cccc(-c2ccc(Br)cc2)o1 0.9
COc1ccc(-n2c(SCC(=O)Nc3ccc4c(c3)OCO4)nnc2C(C)N2CCCCC2)cc1 (stereo not drawn) 1
Cc1c(-c2nn(C)c(=O)c3ccccc23)oc2ccc(F)cc2c1=O 1
COc1cccc(N2C(=O)CC(N3CCN(S(=O)(=O)c4ccccc4)CC3)C2=O)c1 (stereo not drawn) 1
Cc1cc(C)nc(NC2=NCC(=O)N2c2ccc(Cl)cc2)n1 0.9
COc1ccc(S(=O)(=O)N2CCCC(C(=O)Nc3ccc(NC(=O)c4ccccn4)cc3)C2)cc1 (stereo not drawn) 0.8
COc1cccc(N2CC(C(=O)Nc3c(C)cccc3C)CC2=O)c1 (stereo not drawn) 1
Cc1nn(-c2ccccc2)c2sc(C(=O)N(Cc3ccco3)C(C)C(=O)NC(C)(C)C)cc12 (stereo not drawn) 0.9
CC(=O)N1CCc2cc(S(=O)(=O)Nc3ccccc3N3CCN(C)CC3)ccc21 1
CC(=O)N=c1ncn(CC(COC(C)=O)OC(C)=O)c2nc[nH]c12 (stereo not drawn) 0.9
Cc1ccc(N2C(=O)c3oc4ccccc4c(=O)c3C2c2cccnc2)nc1 (stereo not drawn) 0.9
CC1(C)Cc2c(C#N)c(SCc3nc4ccccc4[nH]3)nc(N3CCOCC3)c2CO1 1
COc1cc(C2C(C(=O)c3sc(C)nc3C)=C(O)C(=O)N2CCN(C)C)cc(OC)c1OC (stereo not drawn) 0.9
Cc1coc2c(O)cc3c(c12)OC1(N2CCCCC2)C(=O)NCCCC31 (stereo not drawn) 0.9
O=C(CCN1C(=O)c2ccccc2C1=O)Nc1ccncc1 1
Clc1ccc(C2CC(c3cccs3)n3ncnc3N2)cc1Cl (stereo not drawn) 1
CCc1cccc(C)c1NC(=O)CSc1nnc(-c2ccco2)n1N 1.1
NC(=O)c1ccsc1NC(=O)c1ccco1 0.8
CN1CCN(CC(O)COCc2ccc3c(c2)OCO3)CC1 (stereo not drawn) 1
O=C(CCN1C(=O)COc2ccccc21)NCCCN1CCN(c2ccc(F)cc2)CC1 0.9
Cc1cc(Nc2ccccc2)n(CCC#N)n1 1
Cc1cc(C)cc(N(CC(=O)Nc2c(C)n(C)n(-c3ccccc3)c2=O)S(C)(=O)=O)c1 0.9
Cn1c(=NC(=O)c2ccco2)sc2cccc(F)c21 0.9
CCC(=O)N1c2ccc(S(=O)(=O)CCC(=O)N3CCN(c4ccccc4)CC3)cc2CC1C (stereo not drawn) 0.9
O=C(c1ccccc1)c1ccc(OC(=O)N2CCCC2)cc1 0.9
CCOc1ccc(OCC)c(NC(=O)CSc2nnc(Cn3cnc4ccccc43)n2C)c1 0.9
NC(=O)CSc1c[nH]c2ccccc12 0.9
Cc1ccc(C(=O)O)cc1S(=O)(=O)NCC1CCCO1 (stereo not drawn) 0.9
O=C(Cn1[nH]c(=O)c2ccccc2c1=O)Nc1cccc(-c2nnc3n2CCCCC3)c1 0.9
CCOC(=O)Cn1c(N)c(C(=O)OC)sc1=S 0.9
CCCN1Cc2cccc(C(=O)NCc3ccccc3)c2C1=O 0.9
Cc1ccc(C)c(N2CCN(C(=O)CCCCn3c(=O)[nH]c4ccccc4c3=O)CC2)c1 0.8
CCN(CC)c1ccc2cc(C(=O)O)c(=O)oc2c1 1
CCCCNC(=O)CSc1nnc(-c2ccco2)n1C 1
CCN(CC)CCN1C(=O)C(=O)/C(=C(/O)c2ccc(OC)c(OC)c2)C1c1ccccn1 (stereo not drawn) 1
CCn1c(SCC(=O)Nc2cc(C)c(Cl)cc2OC)nnc1-c1ccco1 1
